# Values joined by “and” are separate entries in the source; they are usually repeats but may differ in a detail not shown here. Equal values may be shown once. The whole screen tested about 5,500 compounds, of which about 2,000 (36%) were called active. Another 18% or so got no clear call; they are omitted. Some of the results follow. Values without a mark were called inactive. No stated cut-off is given here; in the data, active means normalized growth mostly below about 0.91 (no sharp cut-off); inconclusive means no clear call, values can overlap the other calls; inactive means mostly above about 0.92.
# Assay: chemical genetic growth profiling, strain panel (AID 1159580);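 further: tested at 20 µM; growth read once vehicle control cultures reached saturation at 30 °C; 1 = growth at the plate median or of vehicle wells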
# Conditions: S. cerevisiae deletion strains, growth OD
smiles,measurement,setting,value
C[n+]1cc2c3c(ccc2c2ccc4cc5c(cc4c21)OCO5)OCO3,normalized growth,"locus YJR043C, strain POL32, stronger effect = lower value",0.0783 (active)
same,normalized growth,"locus YJR066W, strain TOR1, stronger effect = lower value",0.931
same,normalized growth,"locus YJR075W, strain HOC1, stronger effect = lower value",0.0715 (active) and 0.0688 (active)
same,normalized growth,"locus YKL009W, strain mrt4, stronger effect = lower value",0.922
same,normalized growth,"locus YKL068W, stronger effect = lower value",0.964
same,normalized growth,"locus YKL085W, strain MDH1 (second series), stronger effect = lower value",0.921 (active)
same,normalized growth,"locus YKL085W, strain MDH1, stronger effect = lower value",0.921 (active)
same,normalized growth,"locus YKL160W, strain elf1, stronger effect = lower value",0.548 (active)
same,normalized growth,"locus YKL190W, strain CNB1, stronger effect = lower value",0.0545 (active)
same,normalized growth,"locus YKR001C, strain vps1, stronger effect = lower value",0.0723 (active)
same,normalized growth,"locus YKR026C, strain gcn3, stronger effect = lower value",0.843 (active)
same,normalized growth,"locus YKR091W, strain srl3, stronger effect = lower value",0.914 (active)
same,normalized growth,"locus YLL001W, strain dnm1, stronger effect = lower value",0.639 (active)
same,normalized growth,"locus YLL026W, stronger effect = lower value",0.549 (active)
same,normalized growth,"locus YLL041C, strain sdh2, stronger effect = lower value",0.778 (active)
same,normalized growth,"locus YLR027C, strain aat2, stronger effect = lower value",0.379 (active)
same,normalized growth,"locus YLR039C, strain RIC1, stronger effect = lower value",0.101 (active)
same,normalized growth,"locus YLR058C, strain SHM2, stronger effect = lower value",0.0596 (active)
same,normalized growth,"locus YLR102C, strain apc9, stronger effect = lower value",0.0679 (active)
same,normalized growth,"locus YLR113W, strain HOG1, stronger effect = lower value",0.951
same,normalized growth,"locus YLR221C, strain rsa3, stronger effect = lower value",0.562 (active)
same,normalized growth,"locus YLR258W, strain gsy2, stronger effect = lower value",0.502 (active)
same,normalized growth,"locus YLR262C, strain YPT6 (second series), stronger effect = lower value",0.827 (active)
same,normalized growth,"locus YLR262C, strain YPT6, stronger effect = lower value",0.123 (active)
same,normalized growth,"locus YLR268W, strain sec22, stronger effect = lower value",0.0776 (active)
same,normalized growth,"locus YLR320W, strain mms22, stronger effect = lower value",0.375 (active)
same,normalized growth,"locus YLR330W, strain CHS5, stronger effect = lower value",0.0586 (active)
same,normalized growth,"locus YLR342W, strain FKS1 (second series), stronger effect = lower value",0.0743 (active)
same,normalized growth,"locus YLR342W, strain FKS1, stronger effect = lower value",0.349 (active)
same,normalized growth,"locus YLR357W, strain rsc2, stronger effect = lower value",0.844 (active)
same,normalized growth,"locus YLR370C, strain arc18, stronger effect = lower value",0.762 (active)
same,normalized growth,"locus YLR371W, strain rom2, stronger effect = lower value",0.0708 (active)
same,normalized growth,"locus YLR384C, strain iki3, stronger effect = lower value",0.97
same,normalized growth,"locus YLR418C, strain cdc73, stronger effect = lower value",0.107 (active)
same,normalized growth,"locus YML016C, strain PPZ1, stronger effect = lower value",0.0598 (active)
same,normalized growth,"locus YML032C, strain rad52, stronger effect = lower value",0.0764 (active)
same,normalized growth,"locus YML120C, strain ndi1, stronger effect = lower value",0.582 (active)
same,normalized growth,"locus YML124C, strain tub3, stronger effect = lower value",0.0684 (active)
same,normalized growth,"locus YMR058W, strain fet3, stronger effect = lower value",0.592 (active)
same,normalized growth,"locus YMR078C, strain ctf18, stronger effect = lower value",0.0819 (active)
same,normalized growth,"locus YMR125W, strain sto1, stronger effect = lower value",0.462 (active)
same,normalized growth,"locus YMR129W, stronger effect = lower value",0.779 (active)
same,normalized growth,"locus YMR205C, strain PFK2, stronger effect = lower value",0.273 (active)
same,normalized growth,"locus YMR223W, strain ubp8, stronger effect = lower value",0.077 (active)
same,normalized growth,"locus YMR231W, strain pep5, stronger effect = lower value",0.991
same,normalized growth,"locus YMR307W, strain GAS1, stronger effect = lower value",0.145 (active) and 0.0622 (active)
same,normalized growth,"locus YNL067W, strain RPL9B, stronger effect = lower value",0.0573 (active)
same,normalized growth,"locus YNL071W, strain lat1, stronger effect = lower value",0.0942 (active)
same,normalized growth,"locus YNL175C, strain NOP13, stronger effect = lower value",0.0763 (active)
same,normalized growth,"locus YNL183C, strain NPR1, stronger effect = lower value",0.923
same,normalized growth,"locus YNL197C, strain WHI3, stronger effect = lower value",0.0898 (active)
same,normalized growth,"locus YNL209W, strain ssb2, stronger effect = lower value",0.623 (active)
same,normalized growth,"locus YNL224C, strain SQS1, stronger effect = lower value",0.0906 (active)
same,normalized growth,"locus YNL233W, strain BNI4, stronger effect = lower value",0.0657 (active)
same,normalized growth,"locus YNL248C, strain rpa49, stronger effect = lower value",0.688 (active)
same,normalized growth,"locus YNL250W, strain rad50, stronger effect = lower value",0.839 (active)
same,normalized growth,"locus YNL271C, strain bni1, stronger effect = lower value",0.92
same,normalized growth,"locus YNL298W, strain CLA4, stronger effect = lower value",0.951
same,normalized growth,"locus YNL307C, strain MCK1, stronger effect = lower value",0.0755 (active)
same,normalized growth,"locus YNL322C, strain KRE1 (second series), stronger effect = lower value",1
same,normalized growth,"locus YNL322C, strain KRE1, stronger effect = lower value",0.0622 (active)
same,normalized growth,"locus YNR049C, strain mso1, stronger effect = lower value",0.964
same,normalized growth,"locus YNR052C, strain pop2, stronger effect = lower value",0.085 (active)
same,normalized growth,"locus YOL006C, strain TOP1, stronger effect = lower value",0.135 (active)
same,normalized growth,"locus YOL012C, strain htz1",0.232
same,normalized growth,"locus YOL147C, strain pex11, stronger effect = lower value",0.0667 (active)
same,normalized growth,"locus YOR001W, strain rrp6, stronger effect = lower value",0.823 (active)
same,normalized growth,"locus YOR061W, strain CKA2, stronger effect = lower value",0.0586 (active)
same,normalized growth,"locus YOR069W, strain VPS5, stronger effect = lower value",0.0593 (active)
same,normalized growth,"locus YOR070C, strain gyp1, stronger effect = lower value",0.413 (active)
same,normalized growth,"locus YOR080W, strain dia2, stronger effect = lower value",0.825 (active)
same,normalized growth,"locus YOR083W, strain WHI5 (second series), stronger effect = lower value",0.0851 (active)
same,normalized growth,"locus YOR083W, strain WHI5, stronger effect = lower value",0.475 (active)
same,normalized growth,"locus YOR106W, strain vam3, stronger effect = lower value",0.315 (active)
same,normalized growth,"locus YOR136W, strain idh2, stronger effect = lower value",0.0832 (active)
same,normalized growth,"locus YOR144C, strain elg1, stronger effect = lower value",0.0651 (active)
same,normalized growth,"locus YOR184W, strain ser1, stronger effect = lower value",0.0766 (active)
same,normalized growth,"locus YOR231W, strain MKK1, stronger effect = lower value",0.96
same,normalized growth,"locus YOR265W, strain rbl2, stronger effect = lower value",0.5 (active)
same,normalized growth,"locus YOR270C, strain vph1, stronger effect = lower value",0.38 (active)
same,normalized growth,"locus YOR290C, strain snf2, stronger effect = lower value",0.412 (active)
same,normalized growth,"locus YOR316C, strain cot1, stronger effect = lower value",0.0661 (active)
same,normalized growth,"locus YPL051W, strain arl3, stronger effect = lower value",0.512 (active)
same,normalized growth,"locus YPL055C, strain LGE1, stronger effect = lower value",0.0742 (active) and 0.092 (active)
same,normalized growth,"locus YPL078C, strain atp4, stronger effect = lower value",0.538 (active)
same,normalized growth,"locus YPL106C, strain sse1, stronger effect = lower value",0.741 (active)
same,normalized growth,"locus YPL240C, strain hsp82, stronger effect = lower value",0.58 (active)
same,normalized growth,"locus YPL256C, strain CLN2, stronger effect = lower value",0.969
same,normalized growth,"locus YPR119W, strain clb2, stronger effect = lower value",0.07 (active)
same,normalized growth,"locus YPR141C, strain kar3, stronger effect = lower value",0.971
same,normalized growth,"locus YPR163C, strain tif3, stronger effect = lower value",0.0761 (active)
same,normalized growth,"locus YPR167C, strain met16, stronger effect = lower value",0.0704 (active)
same,normalized growth,"strain wtn01, stronger effect = lower value",0.067 (active)

# Reference: PubChem BioAssay AID1159580 (chemical genetic matrix, 2015)
